Source: PubChem
Hits are enriched below; roughly 11% of the tested compounds scored in any of these assays.
Pf growth 96h = inhibits malaria parasite growth, 96 h; AID 504834; Potency, µM (titrated, usually from 28.7 µM), for inactives: at the highest dose activity change, negative = inhibition, hits mostly inhibitors; hit rate 6.9% among 320,000; P. falciparum luciferase reporter growth, 96 h; also: % is scaled to controls: 0 for no effect and ±100 for the full control effect
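Delayed-death screen, second-generation endpoint: infected erythrocytes, 2% hematocrit, 0.05% parasitemia final; 96 hours at 37 C, 5% CO2; luciferase detection reagent; luminescence decrease equals reduced growth.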
Sm TGR inh = blocks Schistosoma mansoni thioredoxin glutathione reductase; purified TGR, DTNB reduction, TNB absorbance 405 nm; Q962Y6; hit rate 3% among 360,000; Potency, µM (series often up to 114 µM), without a hit: at the highest dose activity change, negative = inhibition, actives largely listed as inhibitors; also: % is scaled to controls: 0 for no effect and ±100 for the full control effect; nearly all actives have a fitted effect of over 60% in size
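TGR 20 nM + NADPH 100 uM (dispensed conc.), cpd preinc 15 min RT; start with NADPH (500 uM addition) then DTNB (15 mM addition). Kinetic TNB absorbance, 405 nm filter. Four-parameter Hill fit across titration.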
Pf growth 48h = inhibits P. falciparum growth in the first generation, 48 h; P. falciparum luciferase growth in erythrocytes, 48 h; AID 504832; hit rate 5.9% among 310,000; Potency, µM (highest dose often 28.7 µM), for inactives: top-dose activity change, negative = inhibition, most hits filed as inhibitors; also: % is scaled to controls: 0 for no effect and ±100 for the full control effect
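Luciferase-expressing parasites in RBCs, 2% Hct / 0.1% parasitemia final; RPMI 1640 + 0.5% Albumax; 37 C, 5% CO2, one generation; luminescence read-out, lower signal = inhibition.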
NS1 function inh = inhibitors of influenza NS1 protein function | hit rate 0.4% among 270,000 | Potency, µM (doses to about 46.1 µM), without a hit: at the highest dose activity, positive = more growth; calls by dose curve; also: actives are rising curves; nearly all actives have a fitted effect of over 50% in size
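Read-out: OD600 growth recovery of NS1-expressing budding yeast. Cells grown overnight at 30C in -URA glucose medium, washed, resuspended and diluted 1:100 in 2% galactose assay medium, pH 6.0. Same strain lacking NS1 served as positive control.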
AMA1 RON2 block = disrupts binding of P. falciparum AMA1 to RON2. AlphaScreen AMA1-biotinylated RON2 peptide binding. Potency, µM (highest dose often 58.2 µM), for the others: at the highest dose activity change, negative = inhibition, most hits filed as inhibitors. hit rate 0.2% among 360,000. AID 720542;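 also: 0% = vehicle wells and -100% = peptide control; nearly all actives have a fitted effect of over 45% in size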
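AMA1 (3D7) with his tag at 25 nM final met compounds first, then biotinylated RON2 peptide at 25 nM; detection used donor plus acceptor beads, 10 µg/mL apiece, read by AlphaScreen after 30 min at room temperature.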
* marks the source's active call; other numbers are inactive results; ? = inconclusive; . = not tested or not shown; ! = not active in a repeat; [ ] = dose if it differs, or a comment. Unless noted, calls follow the shape of the dose curve; as a rule, active = well fitted curve in the direction sought with a large enough effect; inconclusive = small, poorly fitted or top-dose-only effect, or another doubt; inactive = no such curve, though single readings can be large; an effect the other way counts as inactive or inconclusive. Potency is read from the fitted curve at half-maximal effect.

SMILES	Pf growth 96h	Sm TGR inh	Pf growth 48h	NS1 function inh	AMA1 RON2 block
S=c1[nH]c2cc3ccccc3cc2[nH]1	?	8.91µM*!	-0.5%	-4.3%	79.4%
Cc1ccc2c(=O)cc(C(=O)Nc3ccc(S(=O)(=O)Nc4onc(C)c4C)cc3)oc2c1	24.4%	3.0%	26.9%	-24.6%	-1.9%
Cc1ccccc1C(C)(O)c1cnc(C)n1Cc1ccccc1 (stereo not given)	.	.	.	.	0.8%
C=CCNc1nc(Nc2ccc(-c3nc4ccccc4o3)cc2)nc(N2CCOCC2)n1	4.65µM*	-7.7%	.	25.2%	6.6%
Cc1cccc2sc(NNC(=O)c3ccc(S(=O)(=O)N4CC(C)CC(C)C4)cc3)nc12 (stereo not given)	2.94µM*	-14.5%	?	9.0%	39.6%
Cc1noc(NS(=O)(=O)c2ccc(NC(=O)CCn3c(=O)oc4ccccc43)cc2)c1C	0.0%	15.8µM*	11.8%	7.7%	-8.1%
CC1(C)CC(=O)C(Sc2nnc(-c3ccc(O)cc3)n2CC2CCCO2)C(=O)C1 (stereo not given)	1.04µM*	-32.7%	.	-2.6%	5.3%
Cc1cc(C)nc(NS(=O)(=O)c2ccc(NC(=O)CN3C(=O)c4ccccc4C3=O)cc2)n1	.	-1.1%	8.0%	3.5%	.
CC(OC(=O)c1ccc(NC(=O)CC#N)cc1)C(=O)NCCC1=CCCCC1 (stereo not given)	10.4µM*	2.7%	9.28µM*	.	13.8%
C=CCOc1cccc(/C=N/NC(=O)CN(c2cc(Cl)ccc2OC)S(=O)(=O)c2ccc(C)c([N+](=O)[O-])c2)c1	1.17µM*	-14.6%	?	27.0%	?
Cc1nc2nc(C)c(NS(=O)(=O)c3cccs3)c(=O)n2[nH]1	-16.9%	0.0%	7.2%	-1.4%	-3.6%
CC(NC(=O)COC(=O)/C=C/c1ccco1)c1ccccc1 (stereo not given)	21.4%	28.2µM*	11.2%	.	-3.6%
CCN(CC)S(=O)(=O)c1ccc(NN=C(C#N)C#N)cc1	?	7.94µM*	?	-22.7%	-9.8%[11.6 µM]
Cc1ccc(C(O)(CCN2CCCCC2)c2ccccc2)cc1 (stereo not given)	9.9%	11.2µM*	-15.7%	0.1%	-4.2%
CCCCC(=O)NC(=S)Nc1cccc(Cl)c1N1CCCCC1	?	-5.9%	?	-0.9%	-3.0%
Cc1ccc(N2C(=O)CCSC23C(=O)N(Cc2ccccc2)c2ccccc23)cc1 (stereo not given)	.	1.2%	.	.	.
N#CC(=C1CCCC1)c1nc(-c2ccccc2)cs1	.	?	157.6%	-5.6%	50.4%
CCCOc1ccc(C(O)(CCC)CCN2CCCCC2)cc1 (stereo not given)	-21.8%	31.6µM*	-13.6%	-10.9%	-4.4%
COc1ccc(C(=O)N/N=C(\C)c2ccc3c(c2)C2C=CCC2C(c2ccccc2)N3)cc1 (stereo not given)	46.7%	10µM*	1.04µM*	21.1%	-8.3%
COC(=O)CCNC(=O)N1CCN(c2nnc(C)c3c(C)n(-c4ccccc4)nc23)CC1	.	-3.7%	.	.	.
Cc1c(C(=O)Nc2ccc(F)c(F)c2)oc2ccc(S(=O)(=O)N3CCCCC3)cc12	.	7.4%	13.1µM*	0.3%	4.5%
CCNc1nc(OC)nc(Oc2ccc(=O)n(-c3ccccc3)n2)n1	0.2%[5.75 µM]	2.2%	0.928µM*	2.9%	14.9%
c1coc(CNc2ncnc3nc[nH]c23)c1	9.28µM*	-7.2%	-8.0%	0.4%	-0.8%
Cc1cc(C)nc(NS(=O)(=O)c2ccc(NC(=O)Cn3c(=O)oc4ccccc43)cc2)n1	6.57µM*	0.0%	.	-29.5%	-2.9%
C=C(C)COc1ccc(-c2ncncc2-c2ccc(Br)cc2)c(O)c1	2.33µM*	3.1%	1.85µM*	-1.8%	62.5%
SMILES	Pf growth 96h	Sm TGR inh	Pf growth 48h	NS1 function inh	AMA1 RON2 block
O=C(NC(=O)N1CCCCCC1)c1ccccc1	-12.6%	-1.3%	13.3%	-0.8%	8.7%
O=C(COC(=O)CNC(=O)c1ccccc1F)Nc1cccc(S(=O)(=O)N2CCCCCC2)c1	10.6%	20.3%	-11.3%	-6.8%	-0.5%
CC(=O)N1CCc2cc(Br)cc(S(=O)(=O)N3CCN(c4cccc(C(F)(F)F)c4)CC3)c21	.	2.1%	.	.	.
CCCCNC(=O)C1CCC(CNS(=O)(=O)c2ccc(C)cc2)CC1 (stereo not given)	52.7%	-2.2%	-15.6%	.	15.3%
CNC(=O)COC(=O)c1ccccc1C(=O)c1ccc(Cl)c([N+](=O)[O-])c1	-3.7%	35.5µM*	?	.	-0.9%
COc1nccnc1NS(=O)(=O)c1ccc(NC(=S)NC(=O)c2cccc(F)c2)cc1	15.0%	44.7µM*	-0.6%	19.8%	3.8%
COc1ccc(S(=O)(=O)N2CCN(CCOc3ccc(Br)cc3)CC2)cc1OC	?	-2.7%	8.28µM*	.	-3.3%
CN(C(=O)c1ccncc1)C1CCCCC1	-8.9%	0.0%	-15.0%	-8.9%	-1.9%
Cc1cc(C)nc(NC(=O)c2ccc([N+](=O)[O-])o2)n1	247.1%	-21.0%	-6.4%	-5.4%	12.5%
Cc1nc2cc(-c3cccc(F)c3)nn2c(C)c1CCC(=O)NCCc1ccccc1	.	22.4µM*	.	.	.
CCCCc1[nH]c(=O)c(C#N)c2c1CSC(C)(C)C2	-6.5%	31.6µM*	9.0%	18.4%	2.7%
COc1ccc(C(C)=O)cc1CN1CCCCC1	-20.2%	-4.0%	-6.1%	9.0%	10.2%
CC(=O)Nc1ccc(S(=O)(=O)NCC2CCC(C(=O)NCCN(CC(C)C)CC(C)C)CC2)cc1 (stereo not given)	.	15.6%	.	.	.
Cc1cccc(N2CCN(C(=O)CCNS(=O)(=O)c3ccc4c(c3)oc(=O)n4C)CC2)c1C	1.31µM*	4.4%	?	0.0%	13.7%
Cc1ccc(SC(=O)COc2ccccc2C)cc1	18.0%	11.2µM*	.	-7.1%	68.1%
Cc1c(C(=O)NCc2ccccn2)oc2ccc(S(=O)(=O)N3CCC4(CC3)OCCO4)cc12	?	-5.2%	13.1µM*	.	67.2%
CCCC1Cc2c(sc3nc(SC)nc(N)c23)CO1 (stereo not given)	112.1%	-24.6%	-13.0%	-6.2%	-23.2%
COc1ccc(OCCOC(=O)C(C)NS(=O)(=O)c2ccc(NC(C)=O)cc2)cc1 (stereo not given)	2.9%	-6.0%	-2.3%	.	-1.0%
Cc1ccc(N[C@H](c2ccccc2)c2ccc3cccnc3c2O)cc1	.	.	.	1.4%	.
Cc1ccc(NC(=O)C[n+]2ccccc2)cc1C	9.28µM*	-16.3%	13.9%	19.1%	-3.4%
CCN(CC)S(=O)(=O)c1ccc(OC)c(NC(=O)c2cn(CC)c3nc(C)ccc3c2=O)c1	1.6%	2.7%	6.9%	-1.7%	-3.6%
O=C(O)c1ccc2c(c1)[C@@H]1C=CC[C@@H]1[C@H](c1ccccn1)N2	.	.	.	.	12.6µM*
CCC(C)NC(=O)CSC1=Nc2ccccc2C2=NC(CC(=O)NCc3ccc(F)cc3)C(=O)N12 (stereo not given)	?	0.5%	13.1µM*	7.4%	3.6%
